In ChEMBL document CHEMBL3433997, “St. Jude Leishmania screening dataset” (2016) one finds inhibition data, which are given here for 36 molecules.

Assay type in all cases: functional
The target of assay [1] is Solute carrier family 2, facilitated glucose transporter member 1 (Homo sapiens) (UniProt P11166). In words: ST_JUDE_LEISH: Cytotoxicity at 2uM final concentration against transgenic Leishmania Mexicana promastigotes LmGLUT1 that are glucose transport deficient and complemented with the human glucose transporter GLUT1. Activity is measured by DNA content using SYBR green in vitro.

Assay [2] deals with Hexose transporter 1 (Plasmodium falciparum) (UniProt O97467). The experiment in a line: ST_JUDE_LEISH: Cytotoxicity at 2uM final concentration against transgenic Leishmania Mexicana promastigotes LmPfHT that are glucose transport deficient and complemented with the Plasmodium falciparum hexose transporter. Activity is measured by DNA content using SYBR green in vitro.
Assay [3] concerns the target Glucose transporter (Leishmania mexicana) (UniProt O61059). The experiment in a line: ST_JUDE_LEISH: Cytotoxicity at 2uM final concentration against transgenic Leishmania Mexicana promastigotes LmGT2 that are glucose transport deficient and complemented with the L. Mexicana glucose transporter 2. Activity is measured by DNA content using SYBR green in vitro.

Solute carrier family 2, facilitated glucose transporter member 1 (Homo sapiens), sequence (P11166 whole entry): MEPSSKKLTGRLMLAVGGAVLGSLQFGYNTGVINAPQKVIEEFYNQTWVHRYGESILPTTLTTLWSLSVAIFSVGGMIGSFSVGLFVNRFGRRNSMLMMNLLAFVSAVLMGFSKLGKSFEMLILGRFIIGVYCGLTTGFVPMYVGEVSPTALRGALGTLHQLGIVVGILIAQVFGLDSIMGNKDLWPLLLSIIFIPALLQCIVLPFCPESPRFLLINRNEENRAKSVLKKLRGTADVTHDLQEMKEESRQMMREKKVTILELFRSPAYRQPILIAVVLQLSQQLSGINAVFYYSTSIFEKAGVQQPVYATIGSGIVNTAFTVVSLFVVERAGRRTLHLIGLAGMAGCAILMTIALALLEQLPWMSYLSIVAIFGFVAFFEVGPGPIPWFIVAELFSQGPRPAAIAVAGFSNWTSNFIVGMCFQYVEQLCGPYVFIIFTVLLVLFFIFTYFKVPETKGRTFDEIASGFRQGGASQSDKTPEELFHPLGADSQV

On to `O=S(=O)(Nc1cccc(CCN2CCC(N3CCCCC3)CC2)c1)c1ccc(-c2ccccc2)cc1`, for which the inhibition in assay [1] turned out to be 3.35%; in assay [2], 5.01%; in assay [3], 3.57%.

In the case of `CCN1CCC(N(Cc2ccc(-c3ccc(C(F)(F)F)cc3)cc2)C(=O)Cn2c(CCc3cccc(F)c3F)cc(=O)c3c2CCCC3)CC1`, the results for the inhibition in assay [1], in assay [2] and in assay [3] were 0.35%, 0.64% and 0.87%, respectively.

Turning to `CC1(C)N=C(N)N=C(N)N1OCCCc1ccccc1`, the inhibition in assay [1] turned out to be 1.22%; in assay [2], 2.68%; in assay [3] it was 2.65%.

Consider `Oc1ccc2c(c1NCC1CCCCC1)CCCC2`, for which the inhibition in assay [1] came out at 2.5%; in assay [2], 2.89%; in assay [3] it was 1.57%.

For `Cc1ccc(CCNCC(O)c2cccc(C(F)(F)F)c2)cc1` (stereo not drawn), the inhibition in assay [1] came to 0.25%; in assay [2] it was 1.08%; in assay [3], 1.78%.

`COc1cc2nc(NCCc3ccccc3)nc(NCc3cc(C)no3)c2cc1OC`: the inhibition came out at 4.85% in assay [1], 4.61% in assay [2] and 2.42% in assay [3].

`Oc1ccc(Nc2nc(N3CCCC3)c3ccccc3n2)cc1`: the inhibition is 2.69% in assay [1], 1.64% in assay [2] and -0.61% in assay [3].

As for `N=c1sc2ccccc2n1CC(O)c1ccc(Cl)c(Cl)c1` (stereo not drawn), the inhibition in assay [1] was -1.41%; in assay [2], 1.26%; in assay [3], 0.57%.

For the molecule `O=c1cc(NCCCNCc2scc3c(Cl)cc(C(F)(F)F)nc23)[nH]c2ccccc12`, the inhibition in assay [1] amounted to 2.13%; in assay [2], 2.43%; in assay [3], 3.05%.

Take `Cc1cc(N(CCCN(C)C)Cc2cc(F)cc(F)c2)nc(Nc2ccc(Cl)cc2)n1`: the figures for the inhibition in assay [1], in assay [2] and in assay [3] were -0.3%, 0.46% and 1.83%, respectively.

In the case of `Oc1ccc(Cl)cc1-c1cc(C(F)(F)F)nc(-c2ccccc2)n1`, the inhibition in assay [1] is 7.04%; in assay [2] it was 5.96%; in assay [3], 8.28%.

As to `CN(C)c1ccc(N2C(N)=NC(N)=NC23CCCC3)cc1`, the inhibition in assay [1] was -0.69%; in assay [2] it was -0.9%; in assay [3], -3.85%.

On to `c1cncc(Oc2ccc(Nc3ccnc4cc(-c5cccc(CN6CCOCC6)c5)ccc34)cc2)c1`, for which the inhibition in assay [1] was -1.93%; in assay [2] it was -1.33%; in assay [3], -1.76%.

On to `Cc1cccc2nc(-c3cccc(-c4ccc(NC(=O)c5cccnc5)cc4)c3)[nH]c12`, for which the inhibition in assay [1] stood at 3.18%; in assay [2] it was 4.09%; in assay [3] it was 2.31%.

For `CN(C)C(CNC(=O)c1cc(-c2ccncc2)c(-c2ccc(NC(=O)Nc3cccc(Cl)c3)cc2)o1)c1ccccc1` (stereo not drawn), the figures for the inhibition in assay [1], in assay [2] and in assay [3] were 1.5%, 2.82% and 0.81%, respectively.

For `COc1ccc2nccc([C@@H](O)CN3CCC(NCc4nc5cc(F)ccc5o4)CC3)c2c1`, the results for the inhibition in assay [1], in assay [2] and in assay [3] were 8.07%, 6.24% and 1.01%, respectively.

On to `COc1cc(C(=O)Nc2cccc(-c3nc4ccccc4[nH]3)c2)ccc1OC(C)=O`, for which the inhibition in assay [1] is -0.73%; in assay [2] it was 2.19%; in assay [3] it was 0.31%.

Take `CCC(N)(C#Cc1ccc(-c2c(C)[nH]c(C)c(Br)c2=O)cc1)CC`: the results for the inhibition in assay [1], in assay [2] and in assay [3] were 2.45%, 2.05% and 0.36%, respectively.

As for `c1ccc2c(NCCCCCCCCNc3ccnc4ccccc34)ccnc2c1`, the inhibition is -0.47% in assay [1], 0.85% in assay [2] and 1.12% in assay [3].

Regarding `CCc1ccnc2c(N3CCCC3=O)cc(C(=O)N[C@@H](Cc3ccccc3)[C@H](O)CNC3CCOCC3)cc12`, the inhibition in assay [1] turned out to be 3.63%; in assay [2] it was 0.4%; in assay [3], 0.64%.

`Cc1c[nH]c2cc(/C=C/C(=O)NC3CCC(CCN4CCc5ccc(C#N)cc5CC4)CC3)ccc12` (stereo not drawn): the inhibition in assay [1] was 2.72%; in assay [2] it was 1.75%; in assay [3], 2.01%.

On to `Cc1c(C2CCN(CCCCNC(=O)c3ccc(-c4ccc(C#N)cc4)cc3)CC2)c2ccccc2n1CCO`, for which the inhibition in assay [1] came to 3.84%; in assay [2], 0.33%; in assay [3] it was 3.72%.

`COc1ccc(C(C)Nc2nc(N)c3cc(OC)c(OC)cc3n2)cc1` (stereo not drawn): the values for the inhibition in assay [1], in assay [2] and in assay [3] were 4.72%, 4.66% and 4.42%, respectively.

On to `O=c1ccc(CNc2nc(NCCc3ccccc3)nc3ccc(Cl)cc23)c[nH]1`, for which the figures for the inhibition in assay [1], in assay [2] and in assay [3] were 3.36%, 3.7% and 0.86%, respectively.

Take `COc1ccc2[nH]cc(C3CCN(CCCCCNC(=O)c4ccc(-c5ccccc5)cc4)CC3)c2c1`: the inhibition in assay [1] stood at 4.24%; in assay [2], 3.36%; in assay [3], 2.9%.

Consider `COc1cc(OC)c(NC(=O)COc2ccc(C)cc2)cc1Cl`, for which the inhibition in assay [1] worked out at 1.6%; in assay [2], 1.59%; in assay [3] it was 3.07%.

In the case of `N#Cc1ccc(CN2CCC(Oc3ccc(NC(=O)c4cccs4)cc3Cl)CC2)cc1`, the inhibition came to 5% in assay [1], 10.5% in assay [2] and 8.03% in assay [3].

Turning to `O=c1cc(NCCCNCc2cc3ccccc3s2)[nH]c2ccccc12`, the inhibition is 4.89% in assay [1], 6.01% in assay [2] and 3.82% in assay [3].

Take `Clc1ccc(Nc2nc(Nc3ccc(Cl)c(Cl)c3)nc(Sc3nc4ccccc4[nH]3)n2)cc1Cl`: the inhibition is 8.07% in assay [1], 9.05% in assay [2] and 7.05% in assay [3].

With `CCC[C@@H]([C@@H](CC1CCCCC1)C(=O)N[C@H](C(=O)Nc1nccs1)C(C)(C)SCCNC(=O)OCC)N(O)C=O`, the inhibition came to 3.35% in assay [1], 4.46% in assay [2] and 4.28% in assay [3].

For the molecule `COc1ccc(CCn2c(=N)c(C(=O)NCc3ccc(C)cc3)cc3c(=O)n4ccccc4nc32)cc1`, the inhibition stood at 3.94% in assay [1], 3.72% in assay [2] and 3.95% in assay [3].

With `CN(Cc1ccccc1)C1CCN(c2cc(NC(=O)c3cccc(F)c3)ccn2)CC1`, the inhibition in assay [1] stood at 6.87%; in assay [2] it was 8.73%; in assay [3] it was 6.54%.

Consider `Cc1nc(-c2ccc(-c3ccc(C(=O)Nc4ccc(I)c(OCC5CCCN5C)c4)cc3)c(C)c2)no1` (stereo not drawn), for which the inhibition in assay [1] was found to be 9.63%; in assay [2], 7.75%; in assay [3], 5.6%.

As for `O=C(Nc1ccc2nc3n(c(=O)c2c1)CCCCC3)C(=O)N1CCN(c2ccc(F)cc2)CC1`, the inhibition in assay [1] was 7.33%; in assay [2], 9.84%; in assay [3], 7.95%.

On to `O=C(Nc1cccc(N2CCC(NCc3cccnc3)CC2)c1)c1cccc(C(F)(F)F)c1`, for which the figures for the inhibition in assay [1], in assay [2] and in assay [3] were 1.16%, 1% and -0.6%, respectively.

Turning to `Cc1cccc2nc(-c3ccc(-c4ccc(CNCc5cccc(N)c5)cc4)s3)[nH]c12`, the inhibition in assay [1] stood at 4.29%; in assay [2], 1.98%; in assay [3], 2.76%.
